The text below walks through data of the supplement of paper PMC6555819.

For one assay, the system named is PPARg DBDmut IVT, anti-PPARg (DBD mutation: PPARg1 K132A/R137A, NR concentration 270 nM). The assay is described as follows: PBM binding z-score (relative to random genomic background probes); higher = stronger binding; sequences stand for … in GC…GCGATTGACAGCGTAGAATGAAGG
Put shortly: (§1)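 Binding buffer was PBS pH 7.4 with 2% milk, 0.02% Triton X-100, 1 mM DTT, 0.2 mg/mL BSA and 0.4 mg/ml salmon testes DNA. In it, ligand-free nuclear receptor dimers were incubated 1 h on custom Agilent 4×180K protein-binding microarrays carrying double-stranded probes. Antibodies against each partner (one per run) detected binding, and z-scores were calculated against random background probes after regression normalization of scanned fluorescence.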
CTACCAAAGTGAACAAGGTCGTTGATTACTATTC came in with a PBM binding z-score of 0.295.
Same read-out and setting: the value for GCTAGTTGCTCAGTAAAAGGTCACACACCGGTCG was 0.0665; that for TCTCGGGGGACACGAAAGGTCAGAGCTCGACATC was 6.38.
AGTCAAAGTTCATCTAGGTAACGTAAGATATGCT returned a PBM binding z-score of 1.17.
ATATGTAGGTCACATCCGGGTCATTCAGGCTATG: the PBM binding z-score is 2.12.
AGAATGAGGTTAAGAGCAGGGAAACAGAATACAT showed a PBM binding z-score of 0.293.
For GCTTACGGGTCAAAGGTTATAGCCTGAATAGAAT, the PBM binding z-score stood at 1.43.
CAAGCTAGGTCACGAAAGGTCAAAGTCGAATGAC showed a PBM binding z-score of -0.0947.
In turn, TAGCCTATGTCATGGGCCAGTATACCACGCGAAC registered a PBM binding z-score of 0.201.
In turn, CGTCCAAGGTCAGCAGGTCAGTGACAGCGACGTG returned a PBM binding z-score of -0.196.
Regarding TCATATAGGTAAAGGTGAAAGTGGAACGATATGA, the PBM binding z-score amounted to 1.26.
Turning to ATCTCAAGGTAACCAAGTTCAGTGAATGCCGAAC, the PBM binding z-score turned out to be 0.953.
The sequence CCTTACGGGTCAAGGTGATAGCACGGGTGGTACG returned a PBM binding z-score of -0.375.
ACAGACAGGTGAGTGAAGGTATCTCAGCTGGACG showed a PBM binding z-score of -1.07.
Sequence CAAACTAGGTCAAAGGTCCAAGTCGAGCCAACCA gave a PBM binding z-score of 1.19.
On the same count and under the same terms, next, ATATGTAGGTTAAGGGTCAGTCAGGTTGGTTCGC: 2.22.
For TCTGCTAGGTCAGTTGTTCAGCTAACGAGCTGCC, the PBM binding z-score came to 0.257.
Sequence AGTCAAAGTTCAGGAGGAGGTAACGTAAAGCACG gave a PBM binding z-score of 1.05.
Same read-out and setting: next, CCTTGCAGGCCAATCTGGGTCACTCAAGGCTTGA: -0.339; AGAACGAAGGCAATGAGTTGATAGCACGGGTGGC: -0.515.
On to AGTCAAAGTTCACTAGGTAACGTGAGATTCAGCT, for which the PBM binding z-score is 1.01.
GTACCAAGGTGAATTGGTCGTTGATGAGTAGGCG showed a PBM binding z-score of 0.076.
Take TCTGCTAGGTCAGTTCGTCAGCTAACGAGCTGCC: the PBM binding z-score was found to be 0.64.
Sequence CCTACTGGGGCAAAAAGGTCATTGATGCCGATAA yielded a PBM binding z-score of 1.73.
Take TTACCAAGGTGAAAGGTAGTTGATGCACGCCTTG: the PBM binding z-score was found to be 0.152.
TCAGACAGGTGAAGGTAACTTAGGTACGCAGTCG: the PBM binding z-score was found to be 0.159.
Sequence GCTGCTAGGTCAGGTGGGTCAGCTAACGGGTACG came in with a PBM binding z-score of -0.61.
The sequence TAGCCTAGCTCATTGGGCCAGTATAGTACGCATC came in with a PBM binding z-score of -1.08.
In the case of AACACAGGGTCATCGTAGGCCAGAGTACGCACAG, the PBM binding z-score worked out at 0.514.
Sequence GTACCAAGGTGGATAGGTCGTTGATGAGTAGGCG returned a PBM binding z-score of -1.37.
The same measure, in the same setting: next, ACTATTAGTTGAGACGAGGGTAACCGATAGGTTG: 0.539; CGTCAAAGTTCTACTAAGGTAACGTAAAGCACGC: 0.834; CGTCCAAGGTCAGAGGTCAGTGAAGAGATGACGG: -0.499.
In turn, GCTATTAATTGAAAGGGCAACCGAATGATTCTCG returned a PBM binding z-score of -0.0832.
As for GCATATAGGTAATACAAGGTGAACGTCCGATTGT, the PBM binding z-score was found to be 0.846.
CGTGCAAGGTCATAGGAGGTCAGTGAAGACAGAT yielded a PBM binding z-score of -0.0772.
CAAACTAGGTCACCGGAAGGTCAAAGTCCGCATG yielded a PBM binding z-score of 2.01.
The same measure, in the same setting: the value for TAGGCTAGGTCATGGGCCAGTATACCACGCGAAC was -0.653; that for CGTCCAAGGTCAGAGAGGTCAGGGAATGCCGAGT was 0.231; that for AGAATGACGTTATTAAGATCAGGGAATTGCGGTC was 0.222.

In another assay the test system is PPARg homodimer (NR concentration 180 nM). The assay is described as above. In a few lines:
as §1
As to CTACCAAAGTGAACAAGGTCGTTGATTACTATTC, the PBM binding z-score was 0.64.
Regarding GCTAGTTGCTCAGTAAAAGGTCACACACCGGTCG, the PBM binding z-score stood at 2.95.
Still for that read-out and setting: next, TCTCGGGGGACACGAAAGGTCAGAGCTCGACATC: 5.71; AGTCAAAGTTCATCTAGGTAACGTAAGATATGCT: 3.13; ATATGTAGGTCACATCCGGGTCATTCAGGCTATG: 3.45.
In turn, AGAATGAGGTTAAGAGCAGGGAAACAGAATACAT returned a PBM binding z-score of 0.456.
GCTTACGGGTCAAAGGTTATAGCCTGAATAGAAT yielded a PBM binding z-score of 7.84.
In turn, CAAGCTAGGTCACGAAAGGTCAAAGTCGAATGAC had a PBM binding z-score of 7.93.
As for TAGCCTATGTCATGGGCCAGTATACCACGCGAAC, the PBM binding z-score was -0.377.
On the same count and under the same terms, next, CGTCCAAGGTCAGCAGGTCAGTGACAGCGACGTG: 4.58.
Regarding TCATATAGGTAAAGGTGAAAGTGGAACGATATGA, the PBM binding z-score was found to be 1.46.
Sequence ATCTCAAGGTAACCAAGTTCAGTGAATGCCGAAC displayed a PBM binding z-score of 0.654.
Consider CCTTACGGGTCAAGGTGATAGCACGGGTGGTACG, for which the PBM binding z-score came to 1.63.
ACAGACAGGTGAGTGAAGGTATCTCAGCTGGACG: the PBM binding z-score was -0.226.
Regarding CAAACTAGGTCAAAGGTCCAAGTCGAGCCAACCA, the PBM binding z-score worked out at 3.75.
On the same count and under the same terms, the value for ATATGTAGGTTAAGGGTCAGTCAGGTTGGTTCGC was 3.78; that for TCTGCTAGGTCAGTTGTTCAGCTAACGAGCTGCC was -0.0463; that for AGTCAAAGTTCAGGAGGAGGTAACGTAAAGCACG was 2.81.
Take CCTTGCAGGCCAATCTGGGTCACTCAAGGCTTGA: the PBM binding z-score is 0.973.
AGAACGAAGGCAATGAGTTGATAGCACGGGTGGC showed a PBM binding z-score of -1.7.
The same measure, in the same setting: next, AGTCAAAGTTCACTAGGTAACGTGAGATTCAGCT: 2.06; GTACCAAGGTGAATTGGTCGTTGATGAGTAGGCG: -0.163; TCTGCTAGGTCAGTTCGTCAGCTAACGAGCTGCC: -0.455.
CCTACTGGGGCAAAAAGGTCATTGATGCCGATAA had a PBM binding z-score of 5.37.
The sequence TTACCAAGGTGAAAGGTAGTTGATGCACGCCTTG returned a PBM binding z-score of 0.643.
The sequence TCAGACAGGTGAAGGTAACTTAGGTACGCAGTCG came in with a PBM binding z-score of 1.08.
The sequence GCTGCTAGGTCAGGTGGGTCAGCTAACGGGTACG had a PBM binding z-score of 1.05.
On to TAGCCTAGCTCATTGGGCCAGTATAGTACGCATC, for which the PBM binding z-score is -1.36.
Regarding AACACAGGGTCATCGTAGGCCAGAGTACGCACAG, the PBM binding z-score came out at 2.34.
As to GTACCAAGGTGGATAGGTCGTTGATGAGTAGGCG, the PBM binding z-score worked out at 0.672.
Turning to ACTATTAGTTGAGACGAGGGTAACCGATAGGTTG, the PBM binding z-score was 0.211.
The sequence CGTCAAAGTTCTACTAAGGTAACGTAAAGCACGC gave a PBM binding z-score of 0.249.
CGTCCAAGGTCAGAGGTCAGTGAAGAGATGACGG displayed a PBM binding z-score of 3.51.
For the sequence GCTATTAATTGAAAGGGCAACCGAATGATTCTCG, the PBM binding z-score amounted to 1.66.
On to GCATATAGGTAATACAAGGTGAACGTCCGATTGT, for which the PBM binding z-score amounted to 0.673.
CGTGCAAGGTCATAGGAGGTCAGTGAAGACAGAT returned a PBM binding z-score of 4.07.
Sequence CAAACTAGGTCACCGGAAGGTCAAAGTCCGCATG registered a PBM binding z-score of 6.37.
On to TAGGCTAGGTCATGGGCCAGTATACCACGCGAAC, for which the PBM binding z-score amounted to 3.07.
As for CGTCCAAGGTCAGAGAGGTCAGGGAATGCCGAGT, the PBM binding z-score is 4.31.
Still for that read-out and setting: next, AGAATGACGTTATTAAGATCAGGGAATTGCGGTC: -0.803.
